Data reported in PubChem BioAssay (EPA / NIEHS).
Active and inactive are the calls of the source. How the source made its calls: active means hit-call score of the fitted dose curve at least 0.9, where 1 is the maximum; inactive means score below 0.9.

Assays:
[1] = CEETOX_H295R_PROG: CeeTox H295R High-throughput Steroidogenesis Assay for Progesterone (PROG) (AID 2283442); details: actives raise or lower the signal;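 on AC50: human H295R adrenal cells primed with 10 µM forskolin before dosing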
Outline: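 Progesterone secreted by human H295R cells was measured by LC-MS/MS following 48 h chemical exposure at 0.1% DMSO, preceded by 48 h forskolin (10 uM) stimulation. Same-well MTT viability; cytotoxic concentrations diluted 10- or 100-fold and retested.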

[2] = read-out: Tumor necrosis factor receptor superfamily member 6 (Homo sapiens) (UniProt P25445); assay: LTEA_HepaRG_FAS: Life Technologies and Expression Analysis (LTEA) Assay for Fas cell surface death receptor (FAS) using HepaRG (AID 2283447); details: mRNA level, 48 h; actives raise or lower the signal
Outline: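 Differentiated HepaRG cells in serum-free induction medium were exposed 48 h to 8 half-log concentrations up to 100 uM in 0.5% DMSO, in duplicate. FAS mRNA was measured by qRT-PCR normalised to ACTB, GAPDH and POLR2A; bidirectional fit versus DMSO.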

[3] = read-out: Fatty acid synthase (Homo sapiens) (UniProt P49327); assay: LTEA_HepaRG_FASN: Life Technologies and Expression Analysis (LTEA) Assay for Fatty Acid Synthase (FASN) using HepaRG (AID 2283448); details: mRNA level, 48 h; actives raise or lower the signal
Outline: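 Differentiated human HepaRG cells were exposed for 48 h in serum-free induction medium to eight half-log concentrations up to 100 uM in 0.5% DMSO, in duplicate. FASN mRNA was quantified by TaqMan qRT-PCR, normalized to ACTB/GAPDH/POLR2A, and fitted bidirectionally against DMSO.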

[4] = read-out: Cyclin D2 (CCND2), CCND2 (gene 894); assay: LTEA_HepaRG_CCND2: Life Technologies and Expression Analysis (LTEA) Assay for Cyclin D2 (CCND2) using HepaRG (AID 2283449); details: mRNA level, 48 h; actives raise or lower the signal;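 further: CCND2 transcript measured by TaqMan qRT-PCR and normalised to three housekeeping genes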
Outline: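 Chemicals in 0.5% DMSO, eight half-log concentrations from 100 uM top, were applied in duplicate for 48 h to human HepaRG cells in serum-free induction medium. CCND2 mRNA by TaqMan qRT-PCR, normalised to ACTB/GAPDH/POLR2A; bidirectional fit versus DMSO.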

[5] = read-out: Cyclin Dependent Kinase Inhibitor 1A (CDKN1A), CDKN1A (gene 1026); assay: LTEA_HepaRG_CDKN1A: Life Technologies and Expression Analysis (LTEA) Assay for Cyclin Dependent Kinase Inhibitor 1A (CDKN1A) using HepaRG (AID 2283450); details: mRNA level, 48 h; actives raise or lower the signal
Outline: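 Expression quantified by Fluidigm qRT-PCR with ACTB, GAPDH and POLR2A normalization, fitted bidirectionally against 0.5% DMSO. Cells: HepaRG, plated 48 h then treated 48 h in serum-free induction medium, top concentration 100 uM with half-log dilutions.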

[6] = read-out: Cyclin D1 (CCND1), CCND1 (gene 595); assay: LTEA_HepaRG_CCND1: Life Technologies and Expression Analysis (LTEA) Assay for Cyclin D1 (CCND1) using HepaRG (AID 2283451); details: mRNA level, 48 h; actives raise or lower the signal;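 on AC50: TaqMan qRT-PCR transcript level normalised to ACTB GAPDH and POLR2A housekeeping genes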
Outline: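 Expression of CCND1 was quantified by qRT-PCR on Fluidigm arrays using ACTB, GAPDH and POLR2A as reference genes. HepaRG cultures, plated 48 h beforehand, were dosed for 48 h at up to 100 uM (half-log, 8 points) in 0.5% DMSO.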

[7] = read-out: catalase (CAT), CAT (gene 847); assay: LTEA_HepaRG_CAT: Life Technologies and Expression Analysis (LTEA) Assay for catalase (CAT) using HepaRG (AID 2283452); details: mRNA level, 48 h; actives raise or lower the signal;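 on AC50: TaqMan qRT-PCR signal normalized to ACTB GAPDH and POLR2A housekeeping genes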
Outline: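 HepaRG cells in serum-free induction medium, 0.5% DMSO vehicle, exposed 48 h in duplicate over 8 half-log concentrations from 100 uM. CAT mRNA measured by qRT-PCR, normalized to ACTB, GAPDH, POLR2A; bidirectional fit versus DMSO.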

[8] = read-out: flavin-containing dimethylaniline monooxygenases 3 (FMO3), FMO3 (gene 2328); assay: LTEA_HepaRG_FMO3: Life Technologies and Expression Analysis (LTEA) Assay for flavin-containing dimethylaniline monooxygenases 3 (FMO3) using HepaRG (AID 2283453); details: mRNA level, 48 h; actives raise or lower the signal
Outline: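 HepaRG, 48 h exposure, 8-pt half-log series from 100 uM, 0.5% DMSO vehicle, duplicates; FMO3 transcript by Fluidigm TaqMan qRT-PCR, housekeeping-normalized; gain/loss fit vs DMSO.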

[9] = read-out: Cytochrome P450 (CYP1A1), CYP1A1 (gene 1543); assay: LTEA_HepaRG_CYP1A1: Life Technologies and Expression Analysis (LTEA) Assay for Cytochrome P450 (CYP1A1) using HepaRG (AID 2283454); details: mRNA level, 48 h; actives raise or lower the signal
Outline: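 CYP1A1 transcript levels measured by Fluidigm qRT-PCR against three housekeeping genes, 48 h after chemical dosing of human HepaRG cells (highest concentration 100 uM, half-log steps, 0.5% DMSO vehicle). Gain or loss of signal fitted relative to DMSO.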

[10] = read-out: CFLAR gene, CFLAR (gene 8837); assay: LTEA_HepaRG_CFLAR: Life Technologies and Expression Analysis (LTEA) Assay for CFLAR gene using HepaRG (AID 2283455); details: mRNA level, 48 h; actives raise or lower the signal
Outline: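 Differentiated HepaRG cells in serum-free induction medium were exposed 48 h in duplicate to eight half-log concentrations up to 100 uM in 0.5% DMSO; mRNA measured by TaqMan qRT-PCR, normalized to ACTB, GAPDH, POLR2A; bidirectional fitting versus DMSO.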

[11] = read-out: Forkhead box O1 (FOXO1), FOXO1 (gene 2308); assay: LTEA_HepaRG_FOXO1: Life Technologies and Expression Analysis (LTEA) Assay for Forkhead box O1 (FOXO1) using HepaRG (AID 2283456); details: mRNA level, 48 h; actives raise or lower the signal
Outline: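 Differentiated HepaRG cells, in serum-free induction medium with 0.5% DMSO, exposed 48 h in duplicate to 8-point half-log series from 100 uM. FOXO1 mRNA measured by TaqMan qRT-PCR, normalized to ACTB, GAPDH, POLR2A; bidirectional fit versus DMSO.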

[12] = CEETOX_H295R_TESTO: CeeTox H295R High-throughput Steroidogenesis Assay for Testosterone (TESTO) (AID 2283457); details: actives raise or lower the signal;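 on AC50: cells exposed to chemicals for 48 h before medium collection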
Outline: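 Testosterone secreted into the medium over 48 h by H295R cells (maximum passage 10) was quantified by LC-MS/MS after MTBE extraction. Fitted in both directions against DMSO, with concentrations diluted until MTT viability was ≥70%.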

[13] = read-out: Forkhead box O3 (FOXO3), FOXO3 (gene 2309); assay: LTEA_HepaRG_FOXO3: Life Technologies and Expression Analysis (LTEA) Assay for Forkhead box O3 (FOXO3) using HepaRG (AID 2283459); details: mRNA level, 48 h; actives raise or lower the signal
Outline: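 Differentiated human HepaRG cells, 48 h post-plating, exposed in duplicate for 48 h in serum-free induction medium; 8-point half-log series from 100 uM in 0.5% DMSO. FOXO3 mRNA by TaqMan qRT-PCR, normalized to ACTB/GAPDH/POLR2A; bidirectional fit versus DMSO.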

[14] = read-out: ABC Transporter (ABCB1), ABCB1 (gene 5243); assay: LTEA_HepaRG_ABCB1: Life Technologies and Expression Analysis (LTEA) Assay for ABC Transporter (ABCB1) using HepaRG (AID 2283460); details: mRNA level, 48 h; actives raise or lower the signal
Outline: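 HepaRG cells exposed in duplicate for 48 h in serum-free induction medium to eight half-log concentrations up to 100 uM in 0.5% DMSO. ABCB1 mRNA quantified by qRT-PCR, normalised to ACTB, GAPDH and POLR2A; fitted bidirectionally versus DMSO.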

[15] = read-out: growth arrest and DNA damage 45 (GADD45B), GADD45B (gene 4616); assay: LTEA_HepaRG_GADD45B: Life Technologies and Expression Analysis (LTEA) Assay for growth arrest and DNA damage 45 (GADD45B) using HepaRG (AID 2283461); details: mRNA level, 48 h; actives raise or lower the signal
Outline: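 Transcript level quantified by Fluidigm TaqMan qRT-PCR with three housekeeping genes for normalization, analyzed for up- or down-regulation against 0.5% DMSO. HepaRG cultures dosed 48 h at eight half-log concentrations up to 100 uM, duplicates.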

[16] = read-out: ABC Transporter (ABCC3), ABCC3 (gene 8714); assay: LTEA_HepaRG_ABCC3: Life Technologies and Expression Analysis (LTEA) Assay for ABC Transporter (ABCC3) using HepaRG (AID 2283462); details: mRNA level, 48 h; actives raise or lower the signal
Outline: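 Transcript level by TaqMan qRT-PCR, normalised to three housekeeping genes, fitted in both directions relative to vehicle. Chemicals tested in duplicate at eight half-log concentrations up to 100 uM for 48 h on HepaRG cells (0.5% DMSO).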

[17] = read-out: ABC Transporter (ABCB11), ABCB11 (gene 8647); assay: LTEA_HepaRG_ABCB11: Life Technologies and Expression Analysis (LTEA) Assay for ABC Transporter (ABCB11) using HepaRG (AID 2283463); details: mRNA level, 48 h; actives raise or lower the signal
Outline: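 Differentiated human HepaRG cells in serum-free induction medium, dosed in duplicate for 48 h. Eight-point half-log series from 100 uM in 0.5% DMSO; ABCB11 mRNA by qRT-PCR, normalized to ACTB, GAPDH, POLR2A, fitted bidirectionally versus DMSO.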

[18] = read-out: ABC Transporter (ABCC2), ABCC2 (gene 1244); assay: LTEA_HepaRG_ABCC2: Life Technologies and Expression Analysis (LTEA) Assay for ABC Transporter (ABCC2) using HepaRG (AID 2283464); details: mRNA level, 48 h; actives raise or lower the signal
Outline: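 Endpoint is ABCC2 transcript level from qRT-PCR, normalized to three housekeeping genes and fitted bidirectionally relative to DMSO. Human HepaRG cells received test chemical for 48 h at up to 100 uM (8 points, half-log steps, 0.5% DMSO), duplicate wells.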

[19] = read-out: Broad substrate specificity ATP-binding cassette transporter ABCG2 (Homo sapiens) (UniProt Q9UNQ0); assay: LTEA_HepaRG_ABCG2: Life Technologies and Expression Analysis (LTEA) Assay for ABC Transporter (ABCG2) using HepaRG (AID 2283465); details: mRNA level, 48 h; actives raise or lower the signal
Outline: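 Differentiated HepaRG cells were exposed for 48 h in serum-free induction medium to 8 half-log concentrations, top 100 uM, in 0.5% DMSO. ABCG2 mRNA was measured by qRT-PCR, normalized to ACTB, GAPDH and POLR2A, with bidirectional fitting versus DMSO.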

[20] = read-out: growth arrest and DNA damage 45 (GADD45A), GADD45A (gene 1647); assay: LTEA_HepaRG_GADD45A: Life Technologies and Expression Analysis (LTEA) Assay for growth arrest and DNA damage 45 (GADD45A) using HepaRG (AID 2283458); details: mRNA level, 48 h; actives raise or lower the signal
Outline: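 Differentiated HepaRG cells were exposed in duplicate for 48 h in serum-free induction medium to 8-point half-log concentrations up to 100 uM in 0.5% DMSO. GADD45A mRNA was measured by TaqMan qRT-PCR, normalized to ACTB, GAPDH and POLR2A, with bidirectional fitting versus DMSO.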

Measured: AC50

Broad substrate specificity ATP-binding cassette transporter ABCG2 (Homo sapiens), sequence (Q9UNQ0 whole entry, looked up): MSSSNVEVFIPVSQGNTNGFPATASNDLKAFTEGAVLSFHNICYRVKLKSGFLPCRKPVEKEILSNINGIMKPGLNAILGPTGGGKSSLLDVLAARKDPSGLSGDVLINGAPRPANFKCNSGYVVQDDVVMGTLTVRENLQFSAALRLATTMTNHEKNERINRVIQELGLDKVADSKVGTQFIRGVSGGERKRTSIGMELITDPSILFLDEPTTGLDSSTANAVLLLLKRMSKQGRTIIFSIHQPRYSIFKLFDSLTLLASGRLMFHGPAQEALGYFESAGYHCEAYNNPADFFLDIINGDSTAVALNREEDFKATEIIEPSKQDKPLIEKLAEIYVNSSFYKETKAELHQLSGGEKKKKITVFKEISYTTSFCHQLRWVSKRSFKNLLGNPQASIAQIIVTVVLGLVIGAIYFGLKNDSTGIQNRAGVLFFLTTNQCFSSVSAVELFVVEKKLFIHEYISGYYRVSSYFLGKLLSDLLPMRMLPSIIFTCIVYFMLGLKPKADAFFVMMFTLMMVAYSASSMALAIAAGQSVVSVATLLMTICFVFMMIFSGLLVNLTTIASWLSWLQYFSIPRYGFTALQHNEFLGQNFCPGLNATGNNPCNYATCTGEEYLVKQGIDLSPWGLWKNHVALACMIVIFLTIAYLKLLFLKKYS
Fatty acid synthase (Homo sapiens), sequence (P49327 whole entry, looked up): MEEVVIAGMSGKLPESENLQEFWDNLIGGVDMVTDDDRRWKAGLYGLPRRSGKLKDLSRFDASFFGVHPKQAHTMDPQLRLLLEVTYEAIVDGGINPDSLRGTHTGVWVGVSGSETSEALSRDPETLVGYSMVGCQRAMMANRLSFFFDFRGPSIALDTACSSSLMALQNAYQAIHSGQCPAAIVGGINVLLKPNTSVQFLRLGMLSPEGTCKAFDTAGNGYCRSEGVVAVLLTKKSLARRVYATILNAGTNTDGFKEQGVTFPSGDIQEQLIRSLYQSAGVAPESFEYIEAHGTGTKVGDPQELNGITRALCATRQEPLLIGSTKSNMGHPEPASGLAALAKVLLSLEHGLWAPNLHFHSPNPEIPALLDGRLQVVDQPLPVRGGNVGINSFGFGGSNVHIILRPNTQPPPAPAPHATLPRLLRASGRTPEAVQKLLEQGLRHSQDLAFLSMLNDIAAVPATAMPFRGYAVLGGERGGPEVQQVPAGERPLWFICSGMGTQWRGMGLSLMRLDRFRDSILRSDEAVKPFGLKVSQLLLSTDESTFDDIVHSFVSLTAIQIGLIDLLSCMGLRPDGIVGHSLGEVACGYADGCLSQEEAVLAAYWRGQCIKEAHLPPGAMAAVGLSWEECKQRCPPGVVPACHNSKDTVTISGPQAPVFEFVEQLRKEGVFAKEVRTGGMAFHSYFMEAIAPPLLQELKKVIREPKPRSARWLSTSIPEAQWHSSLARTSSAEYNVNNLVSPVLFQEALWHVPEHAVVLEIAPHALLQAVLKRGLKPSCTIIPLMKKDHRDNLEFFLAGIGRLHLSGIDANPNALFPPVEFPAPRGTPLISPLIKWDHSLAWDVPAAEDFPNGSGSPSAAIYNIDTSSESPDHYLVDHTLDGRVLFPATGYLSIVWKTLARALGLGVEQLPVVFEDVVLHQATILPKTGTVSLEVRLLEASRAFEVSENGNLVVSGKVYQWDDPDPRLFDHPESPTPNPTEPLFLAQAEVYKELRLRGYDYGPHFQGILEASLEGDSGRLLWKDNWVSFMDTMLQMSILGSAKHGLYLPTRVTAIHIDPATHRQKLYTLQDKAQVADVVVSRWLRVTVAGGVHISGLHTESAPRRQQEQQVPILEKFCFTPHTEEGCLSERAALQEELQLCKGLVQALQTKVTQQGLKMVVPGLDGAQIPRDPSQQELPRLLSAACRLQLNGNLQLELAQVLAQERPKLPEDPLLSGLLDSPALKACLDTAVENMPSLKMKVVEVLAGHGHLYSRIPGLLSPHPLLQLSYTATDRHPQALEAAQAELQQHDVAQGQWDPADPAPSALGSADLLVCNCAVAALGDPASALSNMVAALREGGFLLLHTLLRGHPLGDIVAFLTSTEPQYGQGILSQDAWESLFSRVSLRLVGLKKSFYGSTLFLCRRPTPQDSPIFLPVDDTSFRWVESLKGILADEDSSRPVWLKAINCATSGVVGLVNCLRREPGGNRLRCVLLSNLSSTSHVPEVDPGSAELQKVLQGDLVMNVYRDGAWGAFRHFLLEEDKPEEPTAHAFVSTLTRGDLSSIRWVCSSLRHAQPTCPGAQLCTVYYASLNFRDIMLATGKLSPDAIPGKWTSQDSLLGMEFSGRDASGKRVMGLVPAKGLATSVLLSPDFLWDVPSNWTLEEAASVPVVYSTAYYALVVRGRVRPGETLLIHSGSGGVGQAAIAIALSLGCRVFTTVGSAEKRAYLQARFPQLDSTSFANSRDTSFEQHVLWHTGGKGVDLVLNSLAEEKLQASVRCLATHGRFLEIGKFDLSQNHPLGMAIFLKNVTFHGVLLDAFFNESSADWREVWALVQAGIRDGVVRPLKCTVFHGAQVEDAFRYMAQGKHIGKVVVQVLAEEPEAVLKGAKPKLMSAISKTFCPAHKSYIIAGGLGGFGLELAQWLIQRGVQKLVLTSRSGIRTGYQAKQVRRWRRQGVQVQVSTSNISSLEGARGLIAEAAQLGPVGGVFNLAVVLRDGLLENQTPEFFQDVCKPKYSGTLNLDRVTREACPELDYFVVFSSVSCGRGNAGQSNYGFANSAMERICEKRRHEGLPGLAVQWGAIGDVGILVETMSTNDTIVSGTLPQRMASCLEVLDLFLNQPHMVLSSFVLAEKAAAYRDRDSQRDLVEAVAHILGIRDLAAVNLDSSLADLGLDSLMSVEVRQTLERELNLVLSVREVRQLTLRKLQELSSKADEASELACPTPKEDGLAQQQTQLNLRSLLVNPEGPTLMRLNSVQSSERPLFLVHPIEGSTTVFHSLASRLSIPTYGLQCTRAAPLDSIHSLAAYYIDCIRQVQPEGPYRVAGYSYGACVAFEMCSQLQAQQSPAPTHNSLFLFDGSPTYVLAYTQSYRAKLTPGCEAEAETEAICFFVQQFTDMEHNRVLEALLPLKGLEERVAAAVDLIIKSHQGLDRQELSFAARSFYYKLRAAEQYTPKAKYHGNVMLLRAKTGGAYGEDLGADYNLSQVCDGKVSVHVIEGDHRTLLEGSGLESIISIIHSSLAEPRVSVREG

CNC(=O)Oc1cccc2c1OC(C)(C)C2
active: [9] 50 µM | [15] 50 µM | [17] 28.4 µM
not listed: [20]
inactive: all other assays above

Cc1ccc(N)c(N)c1
active: [9] 40.2 µM
not listed: [12] | [16]
inactive: all other assays above

O=P(OCCCl)(OCCCl)OCCCl
active: [9] 76 µM
not listed: [12] | [20]
inactive: all other assays above

C[C@]12C=CC3=C4CCC(=O)C=C4CC[C@H]3[C@@H]1CC[C@@H]2O
active: [1] 0.0975 µM | [3] 61 µM | [7] 50 µM | [8] 20.3 µM | [12] 83 µM
not listed: [9] | [17]
inactive: all other assays above

Cn1cc(-c2ccccc2)c(=O)c(-c2cccc(C(F)(F)F)c2)c1
active: [3] 9.92 µM | [5] 63.8 µM | [9] 32.6 µM | [10] 9.92 µM | [14] 7.25 µM | [18] 5.1 µM | [19] 10.6 µM
not listed: [12] | [17] | [20]
inactive: all other assays above

O=C(Nc1ccccc1)c1ccccc1I
active: [1] 7.28 µM | [3] 13.2 µM | [6] 22 µM | [8] 50 µM | [9] 27.7 µM | [13] 14.6 µM | [15] 17.1 µM | [17] 23.3 µM | [19] 11.7 µM
not listed: [20]
inactive: all other assays above
